Experimental data published in the supplement of paper PMC8975748.
Counter-ions that a name gives are not always drawn.

Tested on: Saccharomyces cerevisiae BY4741 SeMeCo community
Assay: z-score of subpopulation abundance vs DMSO median, subpopulation auxotrophic for HUM; higher = larger share of this subpopulation than in DMSO controls
Details: 10 µM; 24 h; SM minimal medium; subpopulation (auxotrophy): HUM
Outline: (§1)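 Four plasmids, each restoring a single auxotrophy and encoding a distinct fluorescent protein, were carried by a Saccharomyces cerevisiae BY4741 community. After overnight growth to OD600 1.0 and dilution to 0.3, 70 µl per well was grown for 24 h in minimal SM medium on 384-well plates acoustically predosed with library drugs at 10 µM final. Following paraformaldehyde fixation, automated confocal microscopy was used, with single-auxotroph fluorescent strains defining thresholds and autofluorescence correction. Subpopulation abundance was then scored as a z-score against the vehicle-well median.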

| SMILES | z-score of subpopulation abundance |
| --- | --- |
| CN(C)CC(c1ccc(O)cc1)C1(O)CCCCC1 (stereo unspecified) [Desvenlafaxine] | -0.85 |
| CN(C)CCC=C1c2ccccc2C(C)(C)c2ccccc21 [Melitracen hydrochloride] | -0.78 |
| Oc1cccc(O)c1 [Resorcinol] | -0.96 |
| C#C[C@]1(O)CC[C@H]2[C@@H]3CCC4=CCCC[C@@H]4[C@H]3C(=C)C[C@@]21CC [Desogestrel] | -0.05 |
| C[C@]1(COc2ccc(N3CCC(Oc4ccc(OC(F)(F)F)cc4)CC3)cc2)Cn2cc([N+](=O)[O-])nc2O1 [Delamanid] | -0.19 |
| NC[C@H]1O[C@H](O[C@H]2[C@H](O)[C@@H](O[C@H]3O[C@H](CO)[C@@H](O)[C@H](N)[C@H]3O)[C@H](N)C[C@@H]2N)[C@H](O)[C@@H](O)[C@@H]1O [Kanamycin sulfate] | 0.21 |
| CCC(=O)O[C@@H]1CC(=O)O[C@H](C)C/C=C/C=C/[C@H](O)[C@H](C)C[C@H](CC=O)[C@H](O[C@@H]2O[C@H](C)[C@@H](O[C@H]3C[C@@](C)(O)[C@@H](OC(=O)CC)[C@H](C)O3)[C@H](N(C)C)[C@H]2O)[C@H]1OC [Midecamycin] | 0.7 |
| CCOc1ccc2nc3cc(N)ccc3c(N)c2c1 [Ethacridine lactate monohydrate] | -6.59 |
| CC1(C)S[C@@H]2[C@H](NC(=O)Cc3ccccc3)C(=O)N2[C@H]1C(=O)O [Benzathine penicilline] | -0.33 |

Tested on: Saccharomyces cerevisiae BY4741 SeMeCo community
Assay: z-score of subpopulation abundance vs DMSO median, subpopulation auxotrophic for LUM; higher = larger share of this subpopulation than in DMSO controls
Details: 10 µM; 24 h; SM minimal medium; subpopulation (auxotrophy): LUM
Outline: as §1

| SMILES | z-score of subpopulation abundance |
| --- | --- |
| CN(C)CCC=C1c2ccccc2C(C)(C)c2ccccc21 [Melitracen hydrochloride] | -0.83 |
| Oc1cccc(O)c1 [Resorcinol] | -0.89 |
| C#C[C@]1(O)CC[C@H]2[C@@H]3CCC4=CCCC[C@@H]4[C@H]3C(=C)C[C@@]21CC [Desogestrel] | -0.72 |
| C[C@]1(COc2ccc(N3CCC(Oc4ccc(OC(F)(F)F)cc4)CC3)cc2)Cn2cc([N+](=O)[O-])nc2O1 [Delamanid] | 0.42 |
| Cn1nnnc1SCC1=C(C(=O)O)N2C(=O)[C@@H](NC(=O)[C@H](OC=O)c3ccccc3)[C@H]2SC1 [Cefamandole nafate] | 0.16 |
| Cc1c(OCC(F)(F)F)ccnc1C[S@@+]([O-])c1nc2ccccc2[nH]1 [Dexlansoprazole] | 0.16 |
| CCOc1ccc2nc3cc(N)ccc3c(N)c2c1 [Ethacridine lactate monohydrate] | -5.24 |
| CN1CCN(CC(=O)N2c3ccccc3C(=O)Nc3cccnc32)CC1 [Pirenzepine dihydrochloride] | -1.37 |
| CC1(C)S[C@@H]2[C@H](NC(=O)Cc3ccccc3)C(=O)N2[C@H]1C(=O)O [Benzathine penicilline] | -0.44 |

Tested on: Saccharomyces cerevisiae BY4741 SeMeCo community
Assay: z-score of subpopulation abundance vs DMSO median, subpopulation auxotrophic for HLUM; higher = larger share of this subpopulation than in DMSO controls
Details: 10 µM; 24 h; SM minimal medium; subpopulation (auxotrophy): HLUM
Outline: as §1

| SMILES | z-score of subpopulation abundance |
| --- | --- |
| Nc1ccc(S(=O)(=O)c2ccc(N)cc2)cc1 [Dapson] | 0.06 |
| CN(C)CC(c1ccc(O)cc1)C1(O)CCCCC1 (stereo unspecified) [Desvenlafaxine] | -0.91 |
| CN(C)CCC=C1c2ccccc2C(C)(C)c2ccccc21 [Melitracen hydrochloride] | -0.56 |
| Cn1nnnc1SCC1=C(C(=O)O)N2C(=O)[C@@H](NC(=O)[C@H](OC=O)c3ccccc3)[C@H]2SC1 [Cefamandole nafate] | 0.78 |
| Cc1c(OCC(F)(F)F)ccnc1C[S@@+]([O-])c1nc2ccccc2[nH]1 [Dexlansoprazole] | -0.54 |
| CCC(=O)O[C@@H]1CC(=O)O[C@H](C)C/C=C/C=C/[C@H](O)[C@H](C)C[C@H](CC=O)[C@H](O[C@@H]2O[C@H](C)[C@@H](O[C@H]3C[C@@](C)(O)[C@@H](OC(=O)CC)[C@H](C)O3)[C@H](N(C)C)[C@H]2O)[C@H]1OC [Midecamycin] | -0.96 |
| CCOc1ccc2nc3cc(N)ccc3c(N)c2c1 [Ethacridine lactate monohydrate] | -2.52 |
| CN1CCN(CC(=O)N2c3ccccc3C(=O)Nc3cccnc32)CC1 [Pirenzepine dihydrochloride] | -0.89 |
